40 compounds from PubChem BioAssay (NCI) can be followed below.

SMILES strings stand for the structures. The panel holds about 83,000 compounds, 20% with a hit somewhere; the sample as a whole holds those more often.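 Cells were grown in 96-well plates and exposed to the test compound at a single concentration for 48 hours; results are reported as percent growth, with values below 10 considered active.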 Active and inactive are the calls of the source.

The subject of this assay is NCI-H226 lung. The assay is described as follows: NCI-60 one-dose screen, 48 h (100 = growth as untreated, 0 = no growth, -100 = all killed). The note with it: 10 µM unless noted. The procedure:
Growth inhibition of the NCI-H226 human Non-Small Cell Lung tumor cell line is measured as a screen for anti-cancer activity. Cells are grown in 96 well plates and exposed to the test compound for 48 hours. Compounds are tested at a single concentration, which is 10^-5 M for most compounds. The reported endpoint is percent growth (GI% or GIPRCNT), where numbers from 0 - 100% represent growth inhibition, and numbers from -100% - 0 represent cell death. For example, a value of 40 represents 60% growth inhibition. A value of 0 means no net growth occurred over the course of the experiment. A value of -40 indicates 40% of cells at the beginning of the experiment died by the end of the experiment. A value of -100 means all cells are dead at the end of the experiment.
NCI-60 Human Tumor Cell Lines Screen was performed using the standard one-dose NCI protocol, which is described in more detail at https://dtp.cancer.gov/discovery_development/nci-60/default.htm.
Compounds with GIPRCNT values below 10 were considered active. Activity score was based on GIPRCNT using the following formula: […]
Score is 0 for GIPRCNT values of 100 or above, 50 for GIPRCNT values of 0, and 100 for GIPRCNT values of -100.
As for `S=C(Nc1ccc(C2=NCCN2)cc1)Nc1ccc(C2=NCCN2)cc1`, the growth was 86.8% (inactive).
Under `COC1=CC(c2ccc[nH]2)=N/C1=C\c1[nH]c(C)c(C(=O)CCC(=O)Oc2ccc3c(c2)CCC2C3CC[C@]3(C)C(=O)CC[C@@H]23)c1C` (stereo not given in full) stands 87.6% (inactive).
Turning to `Cc1nnc(Nc2ccc(NC(=O)Nc3ccc(Cl)cc3)cc2)c2ccccc12`, the growth is 71.9% (inactive).
For the compound `CC(c1ccccn1)C(C)(O)C(C)c1ccccn1` (stereo not given), the growth is 103% (inactive).
With `C=C(C)[C@H]1CC/C(C)=C/CC[C@]2(C)O[C@H]2CC/C(C=O)=C\C1O` (stereo not given in full), the growth is 106% (inactive).
Next, `COc1ccc(-c2csc(NC(=O)c3cc(OC)c(OC)c(OC)c3)n2)cc1`: 94.1% (inactive).
Next, `Cc1cc2cn3c4cccnc4[nH]c(=O)c3c2cc1C`: 90.3% (inactive); `CC[N+](CC)(CCOCCOCC[N+](CC)(CC)Cc1ccc([N+](=O)[O-])cc1)Cc1ccc([N+](=O)[O-])cc1`: 91.7% (inactive).
In the case of `CC/C=C\C=C/C(=O)N/C=C/CC1Cc2cccc(O)c2C(=O)O1` (stereo not given), the growth was 110% (inactive).
Under `CCCc1cc(=O)n2c(C(=O)Nc3ccccc3OC)c(C(=O)Nc3ccc(F)cc3)sc2n1` stands 62.3% [30 µM] (inactive); under `CC(C)c1nc(N(C)S(C)(=O)=O)nc(-c2ccc(F)cc2)c1/C=C/[C@@H](O)C[C@@H](O)CC(=O)O`, 105% (inactive).
Under `COc1ccc2nc3cc(Cl)ccc3c(N3CCN(c4ccnc(Nc5ccc(F)cc5)n4)CC3)c2c1` stands 98.5% (inactive); under `CC(C)[C@]12O[C@H]1[C@@H]1O[C@]13[C@]1(O[C@H]1C[C@H]1C4=C(CC[C@@]13C)C(=O)OC4)[C@@H]2OC(=O)CN(C)C`, 10.6% (inactive); under `COc1ccc(COC(C)=O)cc1`, 104% (inactive).
Consider `O=C(Nc1cccc(-n2cc(-c3ccncc3)c(-c3ccc(O)c(Cl)c3)n2)c1)Nc1ccc(Cl)c(C(F)(F)F)c1`, for which the growth is 20.2% (inactive).
In the case of `COc1ccc2nc(-c3ccc(-n4cncc4-c4ccc(OC)c(N)c4)cc3)sc2c1`, the growth is 108% (inactive).
Next, `CCCCCCCC1(C)NC(=O)NC1=O` (stereo not given): 113% (inactive).
Next, `OC(c1cc(C(F)(F)F)nc2c(C(F)(F)F)cccc12)C1CCCCN1` (stereo not given): 73.1% (inactive); `O=C1/C(=C/c2ccc([N+](=O)[O-])o2)Oc2ccc(Br)cc21`: 98% (inactive); `CN=C(NC)N/N=C(C)\C=N\NC(=NC)NC`: 98.8% (inactive).
Under `Oc1ccc(-c2nn(-c3ccccc3)cc2-c2nc3ccccc3s2)cc1` stands 85.9% (inactive).
In the case of `CN(C)c1ccc2[nH]c3c(C(N)=O)cc(=O)c(=O)c=3oc2c1`, the growth was 87.7% (inactive).
Next, `Cc1cc2c(cc1[N+](=O)[O-])NC(CNC(C)C)CC2` (stereo not given): 93.6% (inactive).
`O=c1c(O)cccn1CCCNCCCN(CCCn1cccc(O)c1=O)CCCn1cccc(O)c1=O`: the growth was 95% (inactive).
Next, `CNc1ccc(CSc2ccc(Cl)cc2)cc1`: 84.6% (inactive); `COc1cc(/C=C2\CCC/C(=C\c3ccc(OCC4CO4)c(OC)c3)C2=O)ccc1OCC1CO1` (stereo not given): 86.2% (inactive); `CCOc1nc(-c2ccccc2)cc2c(O)c(C(=O)n3nc(C)cc3C)[nH]c(=O)c12`: 91.8% (inactive).
Under `COc1ccc2c(c1)[nH]c(=O)c1c3cc(OC)c(OC)cc3cn21` stands 44.6% (inactive); under `O=C(Nc1ccncc1)C(=O)c1cn(S(=O)(=O)c2cccc(F)c2)c2ccccc12`, 75.8% (inactive).
Consider `O=C1c2ccccc2C(=O)c2c1cccc2-n1nnc2ccccc21`, for which the growth was 103% (inactive).
Under `COc1ccc(-c2noc(N)c2-c2cc(OC)c3c(c2)OCO3)cc1` stands 86.3% (inactive); under `CCC(=O)Nc1ccccc1C#C/C=C\C#Cc1ccccc1C(F)(F)F`, 52.5% (inactive); under `Cc1ccc(NC(=O)Nc2ccc(-c3cccnc3)cc2N2CCC(CO)CC2)cc1`, 54% (inactive).
Next, `OC(CCC(O)(c1ccccc1)c1ccccc1)(c1ccccc1)c1ccccc1`: 86.6% (inactive); `O=C1Cc2cc(CCN3CCN(CCOCCO)CC3)c(Cl)cc2N1Cc1ccc(-c2ccccc2-c2nn[nH]n2)cc1`: 81.8% (inactive).
For `O=C1c2nsnc2C(=O)c2c(F)c(F)c(F)c(F)c21`, the growth is -38.2% (active).
Consider `CCN(CC)CCOc1ccccc1-n1c(C)ccc1-c1ccccc1`, for which the growth is 92% (inactive).
As for `O=C(COC(=O)[C@H](C[Se][Se]C[C@H](NC(=O)c1ccc(Br)cc1F)C(=O)OCC(=O)c1ccc(F)cc1)NC(=O)c1ccc(Br)cc1F)c1ccc(F)cc1`, the growth is -73.2% (active).
Consider `Cc1cc(C(=O)O)c(C)cc1C(=O)O`, for which the growth is 101% (inactive).
Turning to `C/C(=C\CCc1ccoc1)CC/C=C(\C)CCCN1CCC(CO)CC1`, the growth is 74.9% (inactive).
